# Assay results from PubChem BioAssay.
# Active and inactive are the calls of the source.
# Legend:
# [1] = system: Plasmodium falciparum Sir2 (PF13_0152, Sir2A); test: Plasmodium falciparum Sir2A binding compounds – biochemical, small-molecule microarray, 635 nm fluorescence, primary screen (AID 1098); details: fluorescence 635 nm, higher = more signal;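 also: score merges spot fluorescence intensity with its signal-to-noise ratio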
# [2] = probe aDKK1 binding to arrayed compounds – biochemical, biotinylated probe, 635/667 nm fluorescence, primary screen (AID 1099); details: small-molecule microarray, higher = more signal;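 also: score merges 667nm spot fluorescence with signal to noise across triplicate slides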
# [3] = probe aCHRDL2 binding to arrayed compounds – biochemical, biotinylated probe, 635/667 nm fluorescence, primary screen (AID 1100); details: small-molecule microarray, higher = more signal
# [4] = change in splice reporter luminescence, either direction, cell-based, HEK293, spliceosome inhibition project, primary screen (AID 1101); details: HEK293 splicing luciferase reporter, 24 h, higher = more signal, called active from +8 up or from −8 down;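 also: HEK293 cells carrying a splicing-competent luciferase reporter gene; test concentration not given here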
# [5] = target: Fibroblast growth factor 10 (Homo sapiens) (UniProt O15520); test: compounds binding fibroblast growth factor 10 – biochemical, small-molecule microarray, 635 nm fluorescence, primary screen (AID 1102); details: FGF10 binding, fluorescence 635 nm, higher = more signal
# Fibroblast growth factor 10 (Homo sapiens), sequence (O15520 whole entry, looked up): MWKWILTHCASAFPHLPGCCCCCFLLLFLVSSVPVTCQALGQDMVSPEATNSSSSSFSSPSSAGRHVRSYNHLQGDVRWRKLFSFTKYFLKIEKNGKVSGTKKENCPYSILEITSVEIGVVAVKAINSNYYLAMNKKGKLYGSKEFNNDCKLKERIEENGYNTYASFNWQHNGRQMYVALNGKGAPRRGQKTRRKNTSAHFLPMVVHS
# [6] = system: glycogen synthase kinase-3 (GSK3A per assay name; protocol says GSK3B); test: compounds binding glycogen synthase kinase-3 – biochemical, small-molecule microarray, 635 nm fluorescence, GSK3A, primary screen (AID 1103); details: fluorescence 635 nm, higher = more signal; also: the record names both GSK3A and GSK3B
# [7] = target: Epidermal growth factor receptor (Homo sapiens) (UniProt P00533); test: compounds binding epidermal growth factor receptor – biochemical, small-molecule microarray, 635 nm fluorescence, primary screen (AID 1104); details: EGFR binding, higher = more signal;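 also: score merges 667 nm emission intensity with spot signal to noise over triplicate slides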
# Epidermal growth factor receptor (Homo sapiens), sequence (P00533 whole entry, looked up): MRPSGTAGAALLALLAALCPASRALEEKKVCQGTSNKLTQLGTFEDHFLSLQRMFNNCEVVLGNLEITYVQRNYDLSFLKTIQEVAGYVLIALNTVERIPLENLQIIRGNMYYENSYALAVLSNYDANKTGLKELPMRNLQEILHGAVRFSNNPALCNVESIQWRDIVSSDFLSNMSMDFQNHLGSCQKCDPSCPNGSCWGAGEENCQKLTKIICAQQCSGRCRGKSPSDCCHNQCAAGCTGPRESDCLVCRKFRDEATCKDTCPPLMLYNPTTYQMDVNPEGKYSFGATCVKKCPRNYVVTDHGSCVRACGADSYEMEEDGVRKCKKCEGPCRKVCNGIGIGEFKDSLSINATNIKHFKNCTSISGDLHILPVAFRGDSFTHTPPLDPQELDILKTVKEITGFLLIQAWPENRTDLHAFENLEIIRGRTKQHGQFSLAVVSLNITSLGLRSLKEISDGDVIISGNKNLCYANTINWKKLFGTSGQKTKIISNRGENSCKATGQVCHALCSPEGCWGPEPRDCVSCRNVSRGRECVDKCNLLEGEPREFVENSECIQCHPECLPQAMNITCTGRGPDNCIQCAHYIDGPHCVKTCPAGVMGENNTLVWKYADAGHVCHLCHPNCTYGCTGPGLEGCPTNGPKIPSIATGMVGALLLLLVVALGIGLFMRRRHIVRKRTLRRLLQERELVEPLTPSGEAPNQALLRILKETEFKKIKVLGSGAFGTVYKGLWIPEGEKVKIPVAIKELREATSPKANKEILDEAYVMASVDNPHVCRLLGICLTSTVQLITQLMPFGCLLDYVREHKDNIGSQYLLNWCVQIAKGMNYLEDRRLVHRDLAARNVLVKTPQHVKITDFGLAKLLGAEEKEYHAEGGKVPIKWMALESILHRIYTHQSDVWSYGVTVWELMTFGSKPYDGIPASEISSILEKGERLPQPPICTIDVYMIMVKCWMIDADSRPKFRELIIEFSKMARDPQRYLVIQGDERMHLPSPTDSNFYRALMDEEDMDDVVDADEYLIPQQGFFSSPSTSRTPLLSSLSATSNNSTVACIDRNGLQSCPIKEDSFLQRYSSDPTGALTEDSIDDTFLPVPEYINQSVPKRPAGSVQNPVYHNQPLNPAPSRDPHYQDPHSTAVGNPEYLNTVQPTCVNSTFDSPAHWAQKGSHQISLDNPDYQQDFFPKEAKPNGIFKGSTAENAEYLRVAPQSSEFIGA
# [8] = target: Follistatin-related protein 3 (Homo sapiens) (UniProt O95633); test: compounds binding follistatin-related protein 3 – biochemical, small-molecule microarray, 635 nm fluorescence, primary screen (AID 1105); details: FSTL3 binding, higher = more signal;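 also: score merges emission near 667 nm and signal to noise per printed spot across three slides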
# Follistatin-related protein 3 (Homo sapiens), sequence (O95633 whole entry, looked up): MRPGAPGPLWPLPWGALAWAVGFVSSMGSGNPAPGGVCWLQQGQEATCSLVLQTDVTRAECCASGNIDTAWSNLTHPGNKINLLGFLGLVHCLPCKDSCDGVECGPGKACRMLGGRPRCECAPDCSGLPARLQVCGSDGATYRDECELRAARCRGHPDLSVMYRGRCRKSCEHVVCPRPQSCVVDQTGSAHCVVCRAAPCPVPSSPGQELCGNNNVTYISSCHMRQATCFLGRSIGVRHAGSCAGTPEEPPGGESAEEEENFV
# [9] = target: Dickkopf-related protein 1 (Homo sapiens) (UniProt O94907); test: small molecules binding DKK1 protein – biochemical, small-molecule microarray, 635 nm fluorescence scan, primary screen (AID 1106); details: higher = more signal;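 also: score merges emission near 667 nm with signal to noise over three replicate slides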
# Dickkopf-related protein 1 (Homo sapiens), sequence (O94907 whole entry, looked up): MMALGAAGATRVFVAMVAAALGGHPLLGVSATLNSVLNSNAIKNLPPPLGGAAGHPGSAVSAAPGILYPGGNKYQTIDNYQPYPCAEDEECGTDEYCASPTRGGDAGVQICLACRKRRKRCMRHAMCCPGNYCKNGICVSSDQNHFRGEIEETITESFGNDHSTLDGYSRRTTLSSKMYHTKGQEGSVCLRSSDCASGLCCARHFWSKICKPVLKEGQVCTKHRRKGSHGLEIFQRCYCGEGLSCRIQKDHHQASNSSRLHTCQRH
# [10] = system: Inhibin beta A chain (activin A); test: small molecules binding activin A – biochemical, small-molecule microarray, 635 nm fluorescence scan, primary screen (AID 1107); details: INHBA, higher = more signal;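 also: mouse activin A protein probed at 4.33 µg/mL on printed slides; score merges bound-protein fluorescence near 667 nm with spot signal-to-noise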
# [11] = system: Human papillomavirus type 1a protein E7 (residues 44-93); test: small molecules binding HPV E7 44-93 – biochemical, small-molecule microarray, residues 44-93, 635 nm fluorescence, primary screen (AID 1108); details: fluorescence 635 nm, higher = more signal;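 also: E7 fragment applied at 1 µg/mL in TBST for 1 h at 4 C; score combines spot fluorescence with its signal to noise ratio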
# [12] = hepatitis C replication reporter changes, two-sided – Huh7 cells, luciferase reporter, HCV replication inhibitor project, primary screen (AID 1109); details: Huh7 HCV replicon luciferase reporter, 48 h; higher = more signal;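 also: huh7 hepatoma cells harbouring a luciferase neomycin HCV replicon reporter; luciferase luminescence as measure of HCV replicon replication; test concentration not given here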
# [13] = target: Left-right determination factor 2 (Homo sapiens) (UniProt O00292); test: small molecules binding LEFTY2 protein – biochemical, small-molecule microarray, 635 nm fluorescence scan, primary screen (AID 1110); details: higher = more signal
# Left-right determination factor 2 (Homo sapiens), sequence (O00292 whole entry, looked up): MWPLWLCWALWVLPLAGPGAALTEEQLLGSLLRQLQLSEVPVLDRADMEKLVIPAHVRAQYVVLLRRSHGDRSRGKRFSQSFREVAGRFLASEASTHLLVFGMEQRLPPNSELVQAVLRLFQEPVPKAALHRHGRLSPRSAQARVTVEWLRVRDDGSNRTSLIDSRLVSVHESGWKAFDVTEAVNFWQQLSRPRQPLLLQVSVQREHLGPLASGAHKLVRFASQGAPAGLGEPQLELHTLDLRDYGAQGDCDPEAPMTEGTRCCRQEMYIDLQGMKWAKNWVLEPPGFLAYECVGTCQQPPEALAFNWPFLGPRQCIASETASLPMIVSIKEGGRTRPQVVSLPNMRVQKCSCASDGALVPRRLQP
# [14] = target: Calmodulin-1 (Homo sapiens) (UniProt P0DP23); test: small molecules binding calmodulin-1 with EGTA – biochemical, small-molecule microarray, Cy5-labelled CALM1, profiling panel (AID 1111); details: Cy5-CALM1 binding fluorescence, higher = more signal;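 also: labelled calmodulin applied in Tris saline Tween buffer holding calcium plus EGTA and DTT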
# [15] = target: Calmodulin-1 (Homo sapiens) (UniProt P0DP23); test: small molecules binding Ca-loaded calmodulin-1 – biochemical, small-molecule microarray, Cy5-labelled CALM1, plus calcium, artefact control for SMM control-protein annotation, profiling panel (AID 1112); details: Cy5-CALM1 binding fluorescence, higher = more signal;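 also: score merges spot fluorescence with signal to noise from triplicate slides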
# [16] = probe aWnt5a binding to arrayed compounds – biochemical, biotinylated probe, 635/667 nm fluorescence, primary screen (AID 1113); details: small-molecule microarray, higher = more signal;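 also: score merges 667 nm fluorescence intensity with signal-to-noise per printed feature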
# [17] = probe aShh binding to arrayed compounds – biochemical, biotinylated probe, 635/667 nm fluorescence, primary screen (AID 1114); details: small-molecule microarray, higher = more signal;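 also: probe is biotin-labelled aShh protein from a stem cell growth factor screen; measures binding of labelled protein to compounds printed on the slide; score merges feature fluorescence at 667 nm with signal-to-noise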
# [18] = probe aNog binding to arrayed compounds – biochemical, biotinylated probe, 635/667 nm fluorescence, primary screen (AID 1115); details: small-molecule microarray, higher = more signal;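 also: probe is biotinylated aNog protein used at 0.15 µg/mL for 1 h at 4 C; z-score combines 667 nm fluorescence of each spot with its signal to noise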
# [19] = target: Torsin-1A-interacting protein 1 (Homo sapiens) (UniProt Q5JTV8); test: compound microarray binding of lysate hLAP1 – cell lysate, small-molecule microarray, COS7 lysate, 635/667 nm fluorescence, primary screen (AID 1116); details: 635 nm fluorescence, higher = more signal
# Torsin-1A-interacting protein 1 (Homo sapiens), sequence (Q5JTV8 whole entry, looked up): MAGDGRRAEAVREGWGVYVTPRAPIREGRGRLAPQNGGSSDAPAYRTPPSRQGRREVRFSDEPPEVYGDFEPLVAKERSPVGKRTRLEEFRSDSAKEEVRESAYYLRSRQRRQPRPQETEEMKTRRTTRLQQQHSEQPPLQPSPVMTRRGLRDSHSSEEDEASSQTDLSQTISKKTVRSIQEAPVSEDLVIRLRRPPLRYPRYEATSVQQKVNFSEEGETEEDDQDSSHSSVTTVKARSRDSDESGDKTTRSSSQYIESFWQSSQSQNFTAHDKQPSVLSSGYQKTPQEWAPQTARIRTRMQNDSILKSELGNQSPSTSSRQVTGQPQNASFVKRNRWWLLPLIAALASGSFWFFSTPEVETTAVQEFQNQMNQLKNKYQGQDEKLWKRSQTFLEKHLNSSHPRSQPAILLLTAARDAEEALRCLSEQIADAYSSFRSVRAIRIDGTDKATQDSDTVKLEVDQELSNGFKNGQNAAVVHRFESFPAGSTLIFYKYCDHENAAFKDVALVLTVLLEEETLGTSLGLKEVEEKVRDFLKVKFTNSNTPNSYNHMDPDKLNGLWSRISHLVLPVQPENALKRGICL
# [20] = target: Alpha-bungarotoxin (Bungarus multicinctus) (UniProt P60615); test: compounds binding labelled alpha-BTX control protein – biochemical, small-molecule microarray, Alexa647 label, 635/667 nm fluorescence, artefact control for SMM control protein annotation, profiling panel (AID 1117); details: alpha-BTX-A647 binding fluorescence, higher = more signal
# Alpha-bungarotoxin (Bungarus multicinctus), sequence (P60615 whole entry, looked up): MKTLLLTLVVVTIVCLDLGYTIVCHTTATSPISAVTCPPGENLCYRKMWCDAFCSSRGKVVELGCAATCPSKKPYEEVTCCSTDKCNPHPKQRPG
SMILES,composite z-score [1],composite z-score [2],composite z-score [3],z-score [4],composite z-score [5],composite z-score [6],composite z-score [7],composite z-score [8],composite z-score [9],composite z-score [10],composite z-score [11],z-score [12],composite z-score [13],composite z-score [14],composite z-score [15],composite z-score [16],composite z-score [17],composite z-score [18],composite z-score [19],composite z-score [20]
O=C(CS)NCCCCCCNC(=O)[C@@H]1C[C@@H]2C(=O)N3CCC[C@H]3C(=O)N2[C@@H]1c1cccc(OCCO)c1,1.62,0.0302,0.396,-1.77 (inactive),0.964,0.896,0.559,0.704,0.426,0.653,1.41,0.0871,0.289,1.49,0.36,0.206,-0.0866,0.0482,1.41,2.16
COc1ccc(C#Cc2ccc3c(c2)[C@]2(C(=O)N3)[C@H](C(=O)N3CCc4cc(OC)c(OC)cc4C3)[C@H]3C(=O)O[C@H](c4ccccc4)[C@H](c4ccccc4)N3[C@@H]2c2ccc(O)cc2)cc1,0.822,-0.29,-0.178,-0.00287 (inactive),0.851,1.29,0.537,0.957,0.513,-0.214,1.38,-1.21,0.388,1.22,0.06,-0.122,-0.0243,0.272,0.0204,1.04
CCCC[C@@H]1C[C@H]1[C@@H](NC(=O)c1ccccc1)c1ccc(Cl)cc1,-1.24,0.15,1.01,-1.93 (inactive),-1.38,-1.78,-1.77,-2.35,-1.36,0.39,-1.15,-1.65,-1.86,0.014,1.42,-0.247,-0.209,0.253,1.23,-1.51
COc1ccc(NN2C(C(O)c3ccccn3)C=CC3C(=O)N(C4CCCCC4)C(=O)C32)cc1 (stereo not given),1.31,0.2,0.862,-1.44 (inactive),0.962,1.25,0.224,1.16,-0.39,0.627,1.41,-0.602,-0.188,1.58,0.37,0.0391,0.0875,1.17,0.766,0.887
CCCCN1CC=CC23O[C@@H]4C=CCOC(=O)[C@@H]4[C@H]2C(=O)N(C(C)CO)[C@@H]3C1=O (stereo not given in full),1.1,0.198,0.774,0.408 (inactive),-0.291,-1.44,-1.21,-1.22,-1.14,0.286,-1.31,-0.748,-1.29,-0.397,0.5,-0.169,-0.209,0.26,-0.194,-0.714
C[C@H]1C2=C3C(CC[C@H]4C(OCc5ccc(F)cc5C(F)(F)F)OC[C@](C)([C@@H]34)N(C(=O)OC(C)(C)C)C2)C(CO)C1CO (stereo not given in full),0.0402,-0.0997,0.984,0.509 (inactive),-0.0455,0.875,-0.249,0.885,-0.461,1.09,1.34,-2.81,-0.593,2.4,0.861,0.114,0.255,-0.697,0.222,0.671
COC(=O)C(CC#Cc1ccc2c(c1)[C@]1(C(=O)N2)[C@H](C(=O)O)[C@H]2C(=O)O[C@H](c3ccccc3)[C@H](c3ccccc3)N2[C@@H]1c1ccccc1OCCO)C(=O)OC,1.58,0.485,0.327,0.78 (inactive),1.19,1.31,0.384,1.06,0.337,0.194,0.851,-2.04,0.445,1.62,0.369,-0.001,0.108,0.767,1.1,1.79
CCOC(=O)C[C@H]1[C@H](OC(=O)Cc2ccc3c(c2)OCO3)[C@@H](NC(=O)Cc2ccc(OC)cc2)c2cc(OCCCO)ccc2N1C(=O)c1ccccc1,1.07,0.423,0.383,-0.484 (inactive),0.647,0.614,0.0042,0.312,0.149,0.265,0.142,-1.72,0.609,0.0314,-0.551,-0.154,0.233,0.588,0.569,0.997
